Here are results for 33 molecules from PubChem BioAssay (EPA / NIEHS).

The structures appear in SMILES notation. The source made the active and inactive calls. The calls were made as follows: active = hit-call score of the fitted dose curve at least 0.9, where 1 is the maximum; inactive = score below 0.9.

Read-out in the first test: Pselectin, SELP (gene 6403)
Put plainly: BSK_4H_Pselectin: BioMAP Diversity Plus: 4H Assay for Pselectin Biomarker Activity (AID 2283026). Particulars: primary human endothelial cells (HUVEC); actives raise or lower the signal. The method in brief:
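Primary human umbilical vein endothelial cells were exposed to test chemical for 24 h, then cell-surface P-selectin was quantified by ELISA. Activity was fitted bidirectionally against DMSO as negative control and baseline.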
A word on the AC50: it is the concentration giving half of the maximal activity seen. Take `Cc1ccc2nc3sc(=O)sc3nc2c1`: the AC50 was 3.77 µM (active).
With `OC(Cc1ccccc1Cl)(Cn1cncn1)C1(Cl)CC1` (configuration not stated), the outcome was inactive.
Consider `Cc1ccccc1OP(=O)(Oc1ccccc1)Oc1ccccc1`, for which the AC50 is 20 µM (active).
For the molecule `O=[N+]([O-])c1cccc2ccccc12`, the result was inactive.
Take `Oc1c(Cl)cc(Cl)cc1Cl`: the result was inactive.
As for `CCOC(=O)CCN(SN(C)C(=O)Oc1cccc2c1OC(C)(C)C2)C(C)C`, the AC50 is 23.2 µM (active).
On the same count and under the same terms, the result for `OC(Cc1ccccc1Cl)(Cn1[nH]cnc1=S)C1(Cl)CC1` (configuration not stated) reads 20 µM (active).
Turning to `CCOP(=O)(OCC)SCCSCC`, the result was inactive.
As for `N#CCCC(Br)(C#N)CBr` (configuration not stated), the AC50 is 6.62 µM (active).
As for `Cc1cc(C(C)(C)c2ccc(O)c(C)c2)ccc1O`, the AC50 is 17.7 µM (active).
In the case of `O=C(O)COc1cc(Cl)c(Cl)cc1Cl`, the result was inactive.
Take `CC(C)(C)c1cc([N+](=O)[O-])cc(C(C)(C)C)c1O`: the outcome was inactive.
With `c1ccc(-c2cccc(-c3ccccc3)c2)cc1`, the AC50 is 12.4 µM (active).
Consider `Cc1ccc(OP(=O)(Oc2ccc(C)cc2C)Oc2ccc(C)cc2C)c(C)c1`, for which the AC50 is 12.9 µM (active).
As to `O=S(=O)(C(Cl)(Cl)Cl)C(Cl)(Cl)Cl`, the AC50 was 1.1 µM (active).
Turning to `C=CC(Cl)CCl` (configuration not stated), the result was inactive.
The same measure, in the same setting: the entry for `COc1ccccc1N` is “inactive”; for `CCN(CC)C(=O)C(Cl)=C(C)OP(=O)(OC)OC` it is “inactive”.
As for `CC(C=O)Cc1ccc2c(c1)OCO2` (configuration not stated), the outcome was inactive.
Same read-out and setting: the entry for `OCCN(CCO)CCO` is “inactive”.
As for `[Cl][Sn]([c]1ccccc1)([c]1ccccc1)[c]1ccccc1`, the AC50 was 0.0641 µM (active).
On to `C#CCOC(=O)/C=C(C)/C=C/CC(C)CCCC(C)C` (configuration not stated), for which the AC50 is 20 µM (active).
On to `CN(C)C(=S)S`, for which the result was inactive.
With `CC(C)=CC1C(C(=O)OCc2cccc(Oc3ccccc3)c2)C1(C)C` (configuration not stated), the result was inactive.
Turning to `CCOP(=S)(OCC)OP(=S)(OCC)OCC`, the AC50 was 31.2 µM (active).
On to `Cc1cc(C)cc(C)c1`, for which the result was inactive.

Read-out in the next test: not listed separately
Put plainly: BSK_4H_SRB: Viability Assessment in the BioMAP Diversity Plus: 4H Assay (AID 2283027).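 Also: cells exposed to compound for 24 h before staining.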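 As to AC50: curves fitted both ways versus DMSO so AC50 may be loss or gain.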 The note with it: primary human endothelial cells (HUVEC). In outline: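 Absorbance at 560 nm of SRB-stained total protein served as the viability read-out in confluent primary human umbilical vein endothelium 24 h after chemical treatment. Curves were fitted bidirectionally against DMSO as negative control.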
On to `Cc1ccc2nc3sc(=O)sc3nc2c1`, for which the AC50 is 6.96 µM (active).
Regarding `OC(Cc1ccccc1Cl)(Cn1cncn1)C1(Cl)CC1` (configuration not stated), the outcome was inactive.
Regarding `Cc1ccccc1OP(=O)(Oc1ccccc1)Oc1ccccc1`, the AC50 was 20 µM (active).
On to `O=[N+]([O-])c1cccc2ccccc12`, for which the outcome was inactive.
The same measure, in the same setting: the result for `Oc1c(Cl)cc(Cl)cc1Cl` reads “inactive”.
For the molecule `CCOC(=O)CCN(SN(C)C(=O)Oc1cccc2c1OC(C)(C)C2)C(C)C`, the outcome was inactive.
As for `OC(Cc1ccccc1Cl)(Cn1[nH]cnc1=S)C1(Cl)CC1` (configuration not stated), the AC50 was 27.8 µM (active).
Regarding `CCOP(=O)(OCC)SCCSCC`, the result was inactive.
Consider `N#CCCC(Br)(C#N)CBr` (configuration not stated), for which the AC50 is 6.36 µM (active).
In the case of `Cc1cc(C(C)(C)c2ccc(O)c(C)c2)ccc1O`, the AC50 was 14.3 µM (active).
For the molecule `O=C(O)COc1cc(Cl)c(Cl)cc1Cl`, the outcome was inactive.
On the same count and under the same terms, the result for `O=[N+]([O-])c1ccc(Nc2ccccc2)cc1` reads “inactive”.
As to `Cc1ccccc1OP(=O)(Oc1ccccc1C)Oc1ccccc1C`, the AC50 was 15.2 µM (active).
With `CCOC(=O)C(SP(=S)(OC)OC)c1ccccc1` (configuration not stated), the AC50 is 29.5 µM (active).
Take `CC(C)(C)c1cc([N+](=O)[O-])cc(C(C)(C)C)c1O`: the AC50 is 0.0719 µM (active).
With `CC1(C)[C@H](C(=O)O[C@H](C#N)c2cccc(Oc3ccccc3)c2)[C@@H]1/C=C(\Cl)C(F)(F)F`, the outcome was inactive.
Consider `c1ccc(-c2cccc(-c3ccccc3)c2)cc1`, for which the AC50 was 20 µM (active).
Regarding `Cc1ccc(OP(=O)(Oc2ccc(C)cc2C)Oc2ccc(C)cc2C)c(C)c1`, the result was inactive.
Still for that read-out and setting: the result for `CC(C)(C)c1ccccc1O` reads “inactive”.
`O=S(=O)(C(Cl)(Cl)Cl)C(Cl)(Cl)Cl`: the AC50 is 0.932 µM (active).
For `C=CC(Cl)CCl` (configuration not stated), the outcome was inactive.
As to `CCOP(=O)(OCC)OC(=CCl)c1ccc(Cl)cc1Cl`, the AC50 was 29.3 µM (active).
Take `COc1ccccc1N`: the outcome was inactive.
Still for that read-out and setting: the result for `CCN(CC)C(=O)C(Cl)=C(C)OP(=O)(OC)OC` reads “inactive”.
In the case of `CC(C=O)Cc1ccc2c(c1)OCO2` (configuration not stated), the outcome was inactive.
The same measure, in the same setting: the result for `OCCN(CCO)CCO` reads “inactive”.
With `[Cl][Sn]([c]1ccccc1)([c]1ccccc1)[c]1ccccc1`, the half-maximal activity concentration (AC50) is 0.192 µM (active).
Regarding `C#CCOC(=O)/C=C(C)/C=C/CC(C)CCCC(C)C` (configuration not stated), the AC50 was 33.2 µM (active).
Turning to `CN(C)C(=S)S`, the outcome was inactive.
Still for that read-out and setting: the result for `CC(C)=CC1C(C(=O)OCc2cccc(Oc3ccccc3)c2)C1(C)C` (configuration not stated) reads “inactive”.
Take `CCOP(=S)(OCC)OP(=S)(OCC)OCC`: the concentration at half-maximal activity (AC50) was 20 µM (active).
Regarding `O=S(=O)(c1ccc(Cl)cc1)c1cc(Cl)c(Cl)cc1Cl`, the result was inactive.
On to `Cc1cc(C)cc(C)c1`, for which the result was inactive.

Read-out in the next test: not listed separately
Briefly: BSK_BE3C_SRB: Viability Assessment in the BioMAP Diversity Plus: BE3C Assay (AID 2283028).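 As to AC50: fitted both ways so AC50 may mark signal gain or loss versus DMSO.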 Particulars: primary human bronchial epithelial cells. The method in brief:
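Human primary bronchial epithelial cells were exposed to test chemicals for 24 h. Total protein in parallel cultures was then measured by staining with 0.1% sulforhodamine B after 10% TCA fixation, with absorbance read at 560 nm. Activity was fitted bidirectionally against DMSO.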
On to `Cc1ccc2nc3sc(=O)sc3nc2c1`, for which the result was inactive.
Regarding `OC(Cc1ccccc1Cl)(Cn1cncn1)C1(Cl)CC1` (configuration not stated), the outcome was inactive.
The same measure, in the same setting: the result for `Cc1ccccc1OP(=O)(Oc1ccccc1)Oc1ccccc1` reads “inactive”.
`O=[N+]([O-])c1cccc2ccccc12`: the result was inactive.
For `Oc1c(Cl)cc(Cl)cc1Cl`, the result was inactive.
The same measure, in the same setting: the entry for `CCOC(=O)CCN(SN(C)C(=O)Oc1cccc2c1OC(C)(C)C2)C(C)C` is “inactive”; for `OC(Cc1ccccc1Cl)(Cn1[nH]cnc1=S)C1(Cl)CC1` (configuration not stated) it is “inactive”.
The same measure, in the same setting: the result for `CCOP(=O)(OCC)SCCSCC` reads “inactive”.
In the case of `N#CCCC(Br)(C#N)CBr` (configuration not stated), the AC50 is 20 µM (active).
As to `Cc1cc(C(C)(C)c2ccc(O)c(C)c2)ccc1O`, the result was inactive.
On the same count and under the same terms, the entry for `O=C(O)COc1cc(Cl)c(Cl)cc1Cl` is “inactive”; for `O=[N+]([O-])c1ccc(Nc2ccccc2)cc1` it is “inactive”.
On to `Cc1ccccc1OP(=O)(Oc1ccccc1C)Oc1ccccc1C`, for which the AC50 is 16 µM (active).
In the case of `CCOC(=O)C(SP(=S)(OC)OC)c1ccccc1` (configuration not stated), the result was inactive.
For `CC(C)(C)c1cc([N+](=O)[O-])cc(C(C)(C)C)c1O`, the outcome was inactive.
For `CC1(C)[C@H](C(=O)O[C@H](C#N)c2cccc(Oc3ccccc3)c2)[C@@H]1/C=C(\Cl)C(F)(F)F`, the result was inactive.
`c1ccc(-c2cccc(-c3ccccc3)c2)cc1`: the result was inactive.
Still for that read-out and setting: the entry for `Cc1ccc(OP(=O)(Oc2ccc(C)cc2C)Oc2ccc(C)cc2C)c(C)c1` is “inactive”; for `CC(C)(C)c1ccccc1O` it is “inactive”.
For `O=S(=O)(C(Cl)(Cl)Cl)C(Cl)(Cl)Cl`, the AC50 was 4.45 µM (active).
Take `C=CC(Cl)CCl` (configuration not stated): the result was inactive.
On the same count and under the same terms, the entry for `CCOP(=O)(OCC)OC(=CCl)c1ccc(Cl)cc1Cl` is “inactive”; for `COc1ccccc1N` it is “inactive”; for `CCN(CC)C(=O)C(Cl)=C(C)OP(=O)(OC)OC` it is “inactive”.
For `CC(C=O)Cc1ccc2c(c1)OCO2` (configuration not stated), the outcome was inactive.
Regarding `OCCN(CCO)CCO`, the result was inactive.
`[Cl][Sn]([c]1ccccc1)([c]1ccccc1)[c]1ccccc1`: the concentration at half-maximal activity (AC50) is 0.146 µM (active).
Regarding `C#CCOC(=O)/C=C(C)/C=C/CC(C)CCCC(C)C` (configuration not stated), the outcome was inactive.
For `CN(C)C(=S)S`, the result was inactive.
On to `CC(C)=CC1C(C(=O)OCc2cccc(Oc3ccccc3)c2)C1(C)C` (configuration not stated), for which the outcome was inactive.
Consider `CCOP(=S)(OCC)OP(=S)(OCC)OCC`, for which the result was inactive.
On to `O=S(=O)(c1ccc(Cl)cc1)c1cc(Cl)c(Cl)cc1Cl`, for which the result was inactive.
For `Cc1cc(C)cc(C)c1`, the outcome was inactive.
